Measurements: PubChem BioAssay AID1159580 (chemical genetic matrix, 2015)
Several values for one entry are separate records, joined by “and”; a condition that tells them apart may be missing. Identical values can stand only once. In all, about 5,500 compounds went through this assay and about 2,000 (36%) were called active. Roughly 18% stayed inconclusive and do not appear here. Cut-off read from the data, not from the text of the source: active = normalized growth mostly below about 0.91 (no sharp cut-off); inconclusive = no clear call, values can overlap the other calls; inactive = mostly above about 0.92. The list shows a part of the results.

Test: chemical genetic growth profiling, strain panel (AID 1159580);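 note: tested at 20 µM; growth read once vehicle control cultures reached saturation at 30 °C; 1 = growth at the plate median or of vehicle wells; lower values mean less growth of the strain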
Conditions: S. cerevisiae deletion strains, growth OD

Measured: normalized growth

CCn1cc(C(=O)O)c(=O)c2cc(F)c(N3CCNC(C)C3)c(F)c21 (centres undefined)
inactive: locus YAL013W, strain DEP1, hits give low values 0.989 | locus YAL021C, strain ccr4, hits give low values 0.957 | locus YAL026C, strain drs2, hits give low values 0.974 | locus YAL030W, strain snc1, hits give low values 0.988 | locus YAL040C, strain CLN3, hits give low values 0.984 | locus YBL061C, strain skt5, hits give low values 0.962 | locus YBR009C, strain hhf1, hits give low values 1.01 | locus YBR021W, strain FUR4, hits give low values 0.982 | locus YBR023C, strain chs3, hits give low values 0.986 | locus YBR171W, strain sec66, hits give low values 0.975 | locus YBR229C, strain ROT2, hits give low values 1 | locus YBR231C, strain swc5, hits give low values 0.997 | locus YBR279W, strain paf1, hits give low values 0.975 | locus YCL011C, strain gbp2, hits give low values 0.971 | locus YCL016C, strain dcc1, hits give low values 0.958 | locus YCL029C, strain bik1, hits give low values 0.979 | locus YCL061C, strain MRC1 (second series), hits give low values 0.997 | locus YCL061C, strain MRC1, hits give low values 0.993 | locus YCL069W, strain vba3, hits give low values 0.975 | locus YCR088W, strain abp1, hits give low values 0.964 | locus YDL005C, strain med2, hits give low values 0.97 | locus YDL035C, strain GPR1, hits give low values 0.978 | locus YDL040C, strain nat1, hits give low values 0.981 | locus YDL074C, strain BRE1, hits give low values 1.02 | locus YDL101C, strain DUN1, hits give low values 0.995 | locus YDL134C, strain PPH21, hits give low values 0.985 | locus YDL185W, strain tfp1, hits give low values 0.963 | locus YDL192W, strain arf1, hits give low values 0.992 | locus YDR001C, strain nth1, hits give low values 0.974 | locus YDR069C, strain doa4, hits give low values 0.989 | locus YDR101C, strain arx1, hits give low values 0.988 | locus YDR137W, strain rgp1, hits give low values 0.949 | locus YDR150W, strain NUM1, hits give low values 0.996 | locus YDR159W, strain sac3, hits give low values 0.949 | locus YDR162C, strain NBP2, hits give low values 0.98 | locus YDR195W, strain ref2 0.997 | locus YDR297W, strain sur2, hits give low values 0.978 | locus YDR318W, strain mcm21, hits give low values 0.976 | locus YDR334W, strain swr1, hits give low values 0.975 | locus YDR335W, strain msn5, hits give low values 0.968 | locus YDR363W, strain ESC2, hits give low values 1.01 | locus YDR388W, hits give low values 0.995 | locus YDR392W, strain spt3, hits give low values 0.842 | locus YDR502C, strain sam2, hits give low values 0.986 | locus YEL003W, strain gim4, hits give low values 0.982 | locus YEL037C, strain rad23, hits give low values 0.974 | locus YEL061C, strain CIN8 (second series), hits give low values 0.975 | locus YEL061C, strain CIN8, hits give low values 1.01 | locus YER002W, strain NOP16, hits give low values 0.987 | locus YER015W, strain faa2, hits give low values 0.988 | locus YER016W, strain bim1, hits give low values 0.948 | locus YER110C, hits give low values 0.984 | locus YER111C, strain swi4, hits give low values 0.964 | locus YER155C, strain BEM2 (second series), hits give low values 0.945 | locus YER155C, strain BEM2, hits give low values 0.993 | locus YER167W, strain BCK2, hits give low values 0.971 | locus YFR010W, strain ubp6, hits give low values 1 | locus YGL078C, strain dbp3, hits give low values 0.988 | locus YGL086W, strain mad1, hits give low values 0.995 | locus YGL167C, strain pmr1, hits give low values 0.98 | locus YGL173C, strain kem1, hits give low values 0.993 | locus YGL227W, strain vid30, hits give low values 0.981 | locus YGL240W, strain doc1, hits give low values 1.01 | locus YGL248W, strain PDE1, hits give low values 1.01 | locus YGL253W, strain hxk2, hits give low values 0.98 | locus YGR078C, strain PAC10, hits give low values 1.04 and 1.02 | locus YGR135W, strain pre9, hits give low values 0.953 | locus YGR252W, strain gcn5, hits give low values 0.991 | locus YHR013C, strain ard1, hits give low values 0.984 | locus YHR027C, strain rpn1, hits give low values 1 | locus YHR030C, strain SLT2, hits give low values 0.988 and 1.03 | locus YHR079C, strain IRE1 (second series), hits give low values 0.985 | locus YHR079C, strain IRE1, hits give low values 1.06 | locus YHR094C, strain hxt1, hits give low values 0.993 | locus YHR129C, strain ARP1, hits give low values 0.991 | locus YHR142W, strain chs7, hits give low values 0.948 | locus YHR200W, strain rpn10, hits give low values 0.982 | locus YIL066C, strain RNR3, hits give low values 1.01 | locus YIL073C, strain SPO22, hits give low values 0.867 | locus YIL125W, strain kgd1, hits give low values 0.998 | locus YIR030C, strain dcg1, hits give low values 0.98 | locus YJL092W, strain hpr5, hits give low values 0.99 | locus YJL095W, strain BCK1 (second series), hits give low values 0.968 | locus YJL095W, strain BCK1, hits give low values 1.03 and 1.01 | locus YJL115W, strain asf1, hits give low values 0.967 | locus YJL129C, strain trk1, hits give low values 0.931 | locus YJL134W, strain LCB3, hits give low values 0.987 | locus YJL154C, strain vps35, hits give low values 0.967 | locus YJL164C, strain tpk1, hits give low values 0.975 | locus YJL166W, strain qcr8, hits give low values 0.998 | locus YJL168C, strain set2, hits give low values 0.999 | locus YJL187C, strain SWE1 (second series), hits give low values 1.02 | locus YJR043C, strain POL32, hits give low values 1.01 | locus YJR066W, strain TOR1, hits give low values 0.956
